HCV inh = blocks hepatitis C virus | Huh7.5.1 HCVcc-Cre infection, luciferase reporter, 44 h | Potency, µM (doses to about 41.8 µM), usual class: inhibitors | 3.4% of 340,000 active | AID 651820; active = well fitted inhibition curve with a large enough effect; inconclusive = small, poorly fitted or top-dose-only effect, or another doubt; inactive = no such curve, though single readings can be large or run the other way
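Cells seeded at 1,000/well and cultured 4 h, then compounds added followed by HCVcc-Cre virus (~0.5 moi). After 44 h further culture, luciferase substrate was added, plates held 15 min at room temperature, and luminescence read for 15 sec.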
HCMV antiviral = blocks human cytomegalovirus replication; HFF cells, HCMV-luciferase reporter, 72 h; active compounds read low; activity change, negative = inhibition, % at 57.5 µM; 4.5% of 410,000 active; in the data active = activity change below about -60%; inconclusive = no clear call, values can overlap the other calls; inactive = above about -39%
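Cell-based, HFFs, 1000 cells/well, 16 h 37C; cpds in DMSO + HCMV-luc, MOI 1 PFU/cell; 72 h 37C; OneGlo luminescence after 5 min RT; norm. to buffer vs Salinomycin 10uM.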
LASV entry inh = inhibitors of Lassa virus binding or cell entry; Lassa virus pseudotype entry inhibition, cell reporter; Potency, µM (highest dose often 37.9 µM), hits mostly inhibitors; 1.2% of 300,000 active; AID 540256; calls by dose curve; tested in HEK293 cells; also: nearly all actives have a fitted effect of over 50% in size
FMDV inh = antivirals against foot and mouth disease virus. FMDV antiviral cell-based qHTS. Potency, µM (series often up to 57.9 µM), hits mostly inhibitors. 1.2% of 410,000 active. AID 1159524; calls by dose curve; tested in HEK293T cells; also: read-out not given here; nearly all actives have a fitted effect of over 45% in size
MARV entry inh = Marburg virus entry inhibition; 1.8% of 300,000 active; Marburg virus pseudotyped entry inhibition, cell reporter; Potency, µM (doses to about 37.8 µM), usual class: inhibitors; calls by dose curve; tested in HEK293 cells
Of the large screens only hits and unclear results are named; the others gave an inactive call; ! = repeats disagree. A selection: hits, their analogues and other compounds. The true share with any hit is near 7.9%.

Cc1ccc(C(=O)N/N=C\c2ccc([N+](=O)[O-])s2)cn1	HCMV antiviral inconclusive, LASV entry inh inconclusive, FMDV inh inconclusive
O=[N+]([O-])c1cccnc1N1CCC(c2cc(-c3ccc(Cl)cc3Cl)n[nH]2)CC1	HCV inh 22µM, LASV entry inh inconclusive, MARV entry inh inconclusive
Cc1cc(C)cc(OCC(=O)OC/C(O)=C(\C#N)c2nc3ccccc3[nH]2)c1	HCMV antiviral -81, MARV entry inh inconclusive
CN(C)S(=O)(=O)c1ccc(C(=O)Nc2ccccc2[N+](=O)[O-])cc1	HCMV antiviral -65
COc1ccc(CN(C(=O)c2nsc(Cl)c2Cl)C(C(=O)NC2CCCC2)c2ccc(OC)cc2)cc1 (stereo not given)	LASV entry inh 20.6µM, MARV entry inh inconclusive
C=CC[C@@H]1C=C[C@@H](Oc2ccc(OC)cc2)[C@@H](COC(=O)c2ccc(Br)cc2)O1	none (no result: HCV inh, HCMV antiviral, LASV entry inh, FMDV inh)
CCOC(=O)C(C)N1C(=O)S/C(=C/c2cc(C)n(-c3ccccn3)c2C)C1=O (stereo not given)	HCV inh 10µM, MARV entry inh inconclusive
Cc1ccc(-n2c(=O)[nH]c3sc4c(c3c2=O)CCNC4)cc1C	MARV entry inh inconclusive (no result: HCV inh)
O=C(/C=C/c1ccc(Cl)cc1Cl)c1ccc[nH]1	none (no result: LASV entry inh, MARV entry inh)
N#Cc1cc2c(nc1SCC(=O)Nc1ccc(C(F)(F)F)cc1)C1CCN2CC1	HCMV antiviral -75, FMDV inh inconclusive, MARV entry inh inconclusive (no result: HCV inh)
CCOC(=O)N1CCN(C(=O)c2ccc3c(c2)N(Cc2cc(C)ccc2C)C(=O)c2ccccc2S3=O)CC1 (stereo not given)	HCV inh inconclusive, HCMV antiviral -88.5!, LASV entry inh inconclusive, FMDV inh inconclusive, MARV entry inh inconclusive
CCCSc1nc(-c2ccccc2)[nH]c1S(=O)(=O)c1ccc(C)cc1	MARV entry inh inconclusive (no result: HCV inh)
Cc1ccccc1N(Cc1cc(=O)[nH]c2ccccc12)C(=O)C(C)C	MARV entry inh inconclusive
CCC(C(=O)Nc1cccc(S(=O)(=O)N(C)c2ccccc2)c1)c1ccccc1 (stereo not given)	HCV inh inconclusive, LASV entry inh 11µM, MARV entry inh inconclusive
Cc1cc(C)cc(NS(=O)(=O)c2ccc3[nH]cc(C(=O)NCc4ccco4)c(=O)c3c2)c1	HCMV antiviral -72.5!, LASV entry inh inconclusive, MARV entry inh inconclusive
COC(=O)c1cccc(S(=O)(=O)N(Cc2ccco2)Cc2cc3cc(OC)ccc3[nH]c2=O)c1	HCV inh inconclusive, LASV entry inh inconclusive, FMDV inh 22µM
CCCCN(C)S(=O)(=O)c1ccc(C(=O)N=c2sc3cc(NC(C)=O)ccc3n2C)cc1	none
CCCc1cc(=O)oc2cc(OCC(=O)NCCN3CCOCC3)c(Cl)cc12	HCMV antiviral -79.1 (no result: HCV inh, LASV entry inh, MARV entry inh)
COc1cc(OC)c2ccc(=O)oc2c1C(CC(=O)N1CCCC1)c1ccc(N(C)C)cc1 (stereo not given)	none (no result: LASV entry inh, MARV entry inh)
C[C@@H]1CN([C@@H](C)CO)C(=O)c2cccc(NC(=O)C3CCOCC3)c2O[C@H]1CN(C)S(=O)(=O)c1ccc(Cl)cc1	none (no result: LASV entry inh, MARV entry inh)
O=C(Nc1ccc(Cc2ccncc2)cc1)C1CCC(N2C(=O)C3C4C=CC(C4)C3C2=O)CC1 (stereo not given)	HCV inh 8.9µM, HCMV antiviral -80, LASV entry inh inconclusive (no result: FMDV inh)
CCCCC[C@@H](C)N1C[C@@H](COCc2ccccc2)Oc2cc(N3CC[C@H](N(C)C)C3)ccc2S1(=O)=O	HCMV antiviral -63 (no result: HCV inh, LASV entry inh, MARV entry inh)
O=C(CCSCc1cccc(Cl)c1)N1CCN(c2ccc(Cl)cc2)CC1	HCMV antiviral -63, LASV entry inh inconclusive (no result: HCV inh, MARV entry inh)
CN(c1ccccc1)S(=O)(=O)c1cccc(NC(=O)C2CCCO2)c1 (stereo not given)	HCMV antiviral -62, LASV entry inh inconclusive, MARV entry inh inconclusive
CCOc1ccc(C(=O)C(CN2CCOCC2)c2ccccc2)cc1 (stereo not given)	HCV inh inconclusive, HCMV antiviral -99, LASV entry inh 26µM, FMDV inh inconclusive, MARV entry inh 6.5µM
COc1ccc(C(=O)SC2=NCCS2)cc1OC	FMDV inh inconclusive
COc1ccc(CN(C(=O)c2snc(C(N)=O)c2N)C(C(=O)NC2CCCC2)c2ccc(OC)cc2)cc1 (stereo not given)	HCV inh inconclusive, LASV entry inh inconclusive
Cc1ccc(C)c(NC(=S)N/N=C2\CCc3ccccc32)c1	HCV inh 10µM (no result: LASV entry inh, MARV entry inh)
CCN(CC)S(=O)(=O)c1ccc(N2CCCC2)c(NC(=O)CSCc2c(C)noc2C)c1	none (no result: HCV inh, LASV entry inh, MARV entry inh)
COc1cc(CNc2cccc(C(=O)O)c2)cc(Br)c1OCC(=O)NC(C)(C)C	LASV entry inh inconclusive, MARV entry inh inconclusive
O=C(/C=C/Nc1ccc(F)cc1F)c1ccc(Br)cc1	LASV entry inh 7.1µM, MARV entry inh inconclusive
Cc1ccc2[nH]c3c(c2c1)CN(C(=O)CN1CCN(c2cccc(C)c2C)CC1)CC3	HCV inh 6.3µM, LASV entry inh inconclusive, FMDV inh inconclusive, MARV entry inh inconclusive
CCCSc1ncc(Cl)c(C(=O)N(Cc2ccc(Cl)cc2)Cc2ccco2)n1	HCMV antiviral -66, FMDV inh inconclusive, MARV entry inh inconclusive (no result: HCV inh)
COc1ccccc1CN1CCc2c([nH]c3ccccc23)C1	none (no result: LASV entry inh, MARV entry inh)
CCCNC(=O)[C@H]1[C@H](CO)[C@H]2Cn3c(ccc(-c4ccc(F)cc4)c3=O)[C@@H]1N2C(=O)NC(C)C	none (no result: HCV inh, LASV entry inh, FMDV inh, MARV entry inh)
CC(NC(=O)NC1CCCCC1)C(c1cccs1)N1CCN(Cc2ccccc2)CC1 (stereo not given)	none (no result: LASV entry inh)
CC1(C)N=C(SCC(=O)Nc2ccc(Cl)cc2)C(c2ccccc2)=N1	HCV inh inconclusive, HCMV antiviral -80.3, MARV entry inh inconclusive
COc1ccc(CN2CCN(CC3CC3)CC2CCO)c(C)c1C (stereo not given)	none (no result: LASV entry inh, MARV entry inh)
O=C(/C=C/c1ccccc1Cl)c1ccc[nH]1	HCV inh inconclusive, HCMV antiviral -62.5, MARV entry inh inconclusive
O=C(NCCCn1ccnc1)c1cc2nc(-c3ccc(Br)cc3)cc(C(F)(F)F)n2n1	HCV inh 7.1µM, LASV entry inh inconclusive, MARV entry inh inconclusive
Cc1c(C(=O)Nc2cnn(C(C)(C)C(=O)NCc3ccco3)c2)oc2ccccc12	none (no result: HCV inh, LASV entry inh, FMDV inh, MARV entry inh)
Fc1cccc(Nc2c3c(nc4ccccc24)CCC3)c1	LASV entry inh inconclusive
O=C(CCS(=O)(=O)c1ccc(Br)cc1)N1CCN(c2ccc(Cl)cc2)CC1	HCMV antiviral -79, FMDV inh inconclusive, MARV entry inh inconclusive
COC(=O)c1ccccc1NC(=O)c1sc2nc(C)cc(C)c2c1NC(=O)c1ccccc1OC	none (no result: HCV inh, MARV entry inh)

Screens: PubChem, National Center for Advancing Translational Sciences (NCATS)
